Here are results for 39 compounds from ChEMBL document CHEMBL4513135, “CO-ADD screening of IQOG CSIS (Spain) compounds”.

One experiment relates to Staphylococcus aureus. As to conditions: Concentration 32 ug.mL-1; ASSAY_TEST Inhibition of Bacterial Growth; detection method Absorption (OD600); MEDIA CAMHB; plate type 384well; NBS; CORNING #3640; time 18 hr.
The subject of a further experiment is Escherichia coli. As to conditions: Concentration 32 ug.mL-1, ASSAY_TEST Inhibition of Bacterial Growth, detection method Absorption (OD600), MEDIA CAMHB, plate type 384well, NBS, CORNING #3640, time 18 hr.

“And” between values parts separate entries of the source, which are not always exact repeats. Equal values may be shown once. Measured potencies and affinities stand elsewhere.

In general, Inhibition refers to the change of the read-out against control, counted positive when it falls. With `C#CCN(C)Cc1cc2cc(OCc3ccc(OC(=O)N(C)C)c4ncccc34)ccc2n1C`, the Inhibition in the experiment on Staphylococcus aureus is recorded as 7.52%; with Escherichia coli it was -14.26%. For `C#CCN1CCc2nc3nc(OC)c(C#N)cc3c(N)c2C1` the same measures were 26.45% and -2.8%. Regarding `CCOc1nc2nc(C)c(C(=O)O)cc2c(-c2ccccc2)c1C#N`, the Inhibition in the experiment with Staphylococcus aureus is 17.86%; in the experiment with Escherichia coli it was -10.47%. The like results for `Cc1ccccc1C=C(C#N)C#N` were, in that order, 3.49% and 0.38%.

On to `C#CCN1CCc2nc3nc(Cl)c(C#N)cc3c(N)c2C1`, for which the Inhibition was 26.25% in the experiment on Staphylococcus aureus and -10.74% with Escherichia coli. The like results for `CCOC(=O)C1=C(C)OC(=O)CC1c1ccccc1` (configuration not stated) were, in that order, 23.21% and -9.36%. Regarding `Nc1c2c(nc3c1C(c1ccccc1)CC(=O)N3)CCCC2` (configuration not stated), the Inhibition was 28.94% in the experiment with Staphylococcus aureus and 0.15% with Escherichia coli. For `C#CCN1CCc2nc3ncccc3c(N)c2C1.Cl` the same measures were 20.08% and -15.24%. Regarding `C#CCN1CCc2nc(N)c(C#N)c(-c3ccccc3)c2C1`, in the experiment on Escherichia coli (32 ug/mL), the Inhibition was -14.9% and -16.29%. Regarding `Nc1c2c(nc3ccccc13)CCN(Cc1ccccc1)C2`, the Inhibition is listed as 9.97% with Staphylococcus aureus and 1.56% in the experiment on Escherichia coli. In the case of `N#CC(C#N)=Cc1ccc(Cl)cc1`, the Inhibition is reported as 7.12% in the experiment with Staphylococcus aureus and 5.89% with Escherichia coli. The like results for `COc1cc(C2C(C#N)=C(N)Oc3c2ccc2ccccc32)cc(OC)c1OC` (configuration not stated) were, in that order, 6.42% and 8.07%. Turning to `Cc1ccc(C=C(C#N)C#N)cc1`, the Inhibition in the experiment on Staphylococcus aureus was 8.41%; in the experiment with Escherichia coli, 8.38%.

`COc1ccc2c(c1)cc(C[N+](C)(C)C)n2C.[I-]`: the Inhibition is listed as 13.5% in the experiment with Staphylococcus aureus and 12.23% in the experiment on Escherichia coli. For `CCOC(=O)c1cn(Cc2ccccc2)c2ccccc12` the same measures were 3.83% and -2.16%. For `CCOC(=O)c1cc2cc(OC(=O)NC3CCN(Cc4ccccc4)CC3)ccc2[nH]1` the same measures were 20.68% and -6.09%.

In the case of `C#CCN(C)Cc1cc2cc(OC(=O)N(C)C)ccc2n1C`, the Inhibition with Staphylococcus aureus is given as -2.15%; with Escherichia coli, -5.14%. Take `CN(C)C(=O)Oc1ccc(CCl)c2cccnc12`: the results for the Inhibition in the experiment with Staphylococcus aureus and in the experiment with Escherichia coli were 22.39% and -10.05%, respectively. In the case of `NNC(=O)c1cn(Cc2ccccc2)c2ccccc12`, the Inhibition turned out to be 1.65% in the experiment on Staphylococcus aureus and 1.53% in the experiment on Escherichia coli. For `C#CCN(C)Cc1cc2cc(OCCCC3CCN(Cc4ccc(OC(=O)N(C)C)c5ncccc45)CC3)ccc2n1C` the same measures were 11.25% and -10.82%. For `NNCCCc1c[nH]c2ccccc12.O=C(O)/C=C/C(=O)O` the same measures were 18.22% and 27.72%. For `N#Cc1cc(C#N)c(N2C3CCC2CC3)nc1N` the same measures were -1.36% and 10.18%. Take `Cl.ClCCN1CCCCC1`: the Inhibition in the experiment on Staphylococcus aureus is given as 28.78%; in the experiment with Escherichia coli, 20.05%. For `N#CCC(=O)c1ccccc1` the same measures were 30.68% and 18.52%.

Turning to `CNCc1cn(C)c2ccc(OC)cc12.Cl`, the Inhibition was determined as 14.24% in the experiment with Staphylococcus aureus and 17.26% in the experiment on Escherichia coli. As for `[N-]=[N+]=NCC(=O)c1ccc(Br)cc1`, the Inhibition is 26.38% with Staphylococcus aureus and 9.41% with Escherichia coli. The like results for `CN1CC=C(c2cccn2C)CC1.Cl` were, in that order, 10.31% and 19.65%. For `CN1CC=C(c2cccn2C)CC1` the same measures were 10.32% and 19%.

As for `Cl.ClCCN1CCCC1`, the Inhibition is 22.74% in the experiment on Staphylococcus aureus and 7.3% with Escherichia coli.

With `CCOC(=O)C1=C(C)NC(=O)CC1c1ccccc1` (configuration not stated), the Inhibition was 39.69% in the experiment with Staphylococcus aureus and -3.27% with Escherichia coli.

For `OCC(Cc1cnc[nH]1)NCc1ccccc1` (configuration not stated), the Inhibition amounted to 6.92% in the experiment with Staphylococcus aureus and 2.95% with Escherichia coli. The like results for `O=C(CBr)NCc1ccccc1` were, in that order, 46.96% and 14.62%. For `COc1ccc(C=C(C#N)C#N)cc1OC`, the Inhibition is given as 14.77% in the experiment with Staphylococcus aureus and 13.47% in the experiment with Escherichia coli.

In the case of `CCOC(=O)C1=C(OC)OC(=O)CC1c1ccccc1` (configuration not stated), the results for the Inhibition in the experiment with Staphylococcus aureus and in the experiment on Escherichia coli were 39.56% and -6.33%, respectively.

In the case of `NNC(=O)c1cccnc1` [NICOTINIC ACID HYDRAZIDE], the Inhibition with Staphylococcus aureus is listed as 11.6%; with Escherichia coli it was 15.76%. The like results for `CC1CC(=O)Nc2nc3c(c(N)c21)CCCC3` (configuration not stated) were, in that order, 27.94% and -10.32%.

`Cc1ccc(S(=O)(=O)N2[C@H]3CC[C@@H]2CC3)cc1`: the values for the Inhibition in the experiment on Staphylococcus aureus and in the experiment with Escherichia coli were 28.46% and -2.06%, respectively.

Regarding `Cc1nc(N)c(C#N)cc1C(=O)O`, the Inhibition was 4.41% in the experiment on Staphylococcus aureus and -9.15% with Escherichia coli. The like results for `O=C(N1[C@H]2CC[C@@H]1C(c1nnn[nH]1)C2)C(F)(F)F` (some centres not stated) were, in that order, 26.59% and -6.69%.
